The whole screen tested about 420,000 compounds, of which about 50,000 (12%) were called active. Another 26% or so got no clear call; they are omitted. Only a selection was taken, and actives are over-represented in it overall. Unmarked numbers belong to inactive results. Calls come from the whole dose curve; as a rule, active = well fitted inhibition curve with a large enough effect; inconclusive = small, poorly fitted or top-dose-only effect; inactive = flat fitted curve, though single readings scatter.
% is set by controls: 0 for no effect and ±100 for the full control effect; potency is the fitted concentration of half-maximal effect.

This experiment in a line: qHTS for Inhibitors of human tyrosyl-DNA phosphodiesterase 1 (TDP1): qHTS in cells in presence of CPT. Note: nearly all actives have a fitted effect of over 55% in size. The following applies: chicken DT40 Tdp1-/-;hTDP1 cells + 20 nM CPT, ATP luminescence, 48 h; series mostly up to 46.2 µM; activity change, negative = growth inhibition: at the top concentration. The method, boiled down: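 Cell growth measured by CellTiter-Glo luminescence after a minimum 48 h, 37 C compound exposure with 20 nM CPT in Tdp1-knockout DT40 cells stably expressing hTDP1, seeded 400/well; qHTS titration format.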
For orientation: qHTS replaces the single test concentration by a dilution series.
`CC(C)OCCCNC(=O)CNC(=O)c1cccs1`: the “activity change, negative = growth inhibition” value was 3.22%.
With `CCOc1ccc2nc(N(CCN(C)C)C(=O)c3ccc4ccccc4c3)sc2c1`, the “activity change, negative = growth inhibition” value was -27.2%.
For the compound `C/C(=N/N1CCN(Cc2cccc3ccccc23)CC1)c1cccnc1`, the “activity change, negative = growth inhibition” value is -12.8%.
Take `Nc1ncnc2c1ncn2[C@@H]1O[C@H](C(=O)NCC(F)(F)F)[C@@H](O)[C@H]1O`: the “activity change, negative = growth inhibition” value was 3.52%.
The same measure, in the same setting: then `Cc1cc(C(=O)Nc2c(C)nn(Cc3ccccc3)c2C)on1`, with 2.52%; and `CCCC12CN3CC(C)(CN(C1)C3c1ccccc1Cl)C2=O` (stereo unspecified), with -3.88%.
On to `Cc1ccc(-c2cn3c(n2)sc2cc(C(=O)NCc4cccs4)ccc23)c(C)c1`, for which the Potency is 23.1 µM (active).
Turning to `CC1CCC2(CC1)NC(=O)N(CC(=O)c1ccc3c(c1)OCO3)C2=O` (stereo unspecified), the “activity change, negative = growth inhibition” value is 4.95%.
Regarding `Cc1ccc(-c2csc(NC(=O)C3=COCCO3)n2)cc1C`, the Potency is 13 µM (active).
Consider `C=CCn1c(CCc2ccc(OC(C)C)cc2)n[nH]c1=S`, for which the “activity change, negative = growth inhibition” value is -29.5%.
Still for that read-out and setting: with `Cc1ccc(Nc2ccc(C(N)=O)cc2[N+](=O)[O-])cc1` the figure was -2.34%; with `O=C(COC(=O)c1cccnc1Cl)NC(=O)NC1CCCCC1`, -26.5%.
Take `COc1ccc(-c2cc(NC=O)c3ncc(-c4cccc(C(=O)N(C)C)c4)n3c2)c(OC)c1`: the Potency was 23.1 µM (active).
Turning to `Cc1csc(NCC(=O)c2c[nH]c3ccccc23)n1`, the “activity change, negative = growth inhibition” value is 12.2%.
Same read-out and setting: then `CCOc1ccc(-n2cnnn2)cc1S(=O)(=O)N1CCC(C)CC1C` (stereo unspecified), with -5.89%.
`COc1ccc(CS(=O)/C(Cl)=C(/Cl)C(=O)Nc2ccc(OC)nc2)cc1` (stereo unspecified): the Potency was 0.0184 µM (active).
With `COc1ccccc1C(=O)NC(=S)NC12CC3CC(CC(C3)C1)C2`, the “activity change, negative = growth inhibition” value is -23%.
The same measure, in the same setting: with `Cc1cccc(NC(=O)CSCC(=O)Nc2nnc(C3CC3)s2)c1` the figure was 2.73%; with `CCOC(=O)C(Cc1ccccc1)NC(=O)CCC(=O)c1ccc(OC)cc1` (stereo unspecified), 7.45%.
Consider `C=CCc1cc(C)ccc1OCCCn1ccnc1`, for which the “activity change, negative = growth inhibition” value is -5.81%.
Take `COc1ccc(C(=O)OC(C)C(=O)NC2CCCC2)cc1S(=O)(=O)N1CCOCC1` (stereo unspecified): the “activity change, negative = growth inhibition” value was -15.1%.
Consider `c1ccc2c(CSCc3nc4ccccc4[nH]3)cccc2c1`, for which the Potency was 16.4 µM (active).
`CCOC(=O)c1c(C)oc2nc(C)nc(N3CCN(c4ccc(OC)cc4)CC3)c12`: the Potency is 7.31 µM (active).
In the case of `COc1ccc(/C=C/c2c(-c3cccc(C)c3)oc3ccc(-c4ccc5c(c4)OCO5)cc23)cc1`, the “activity change, negative = growth inhibition” value was -16.4%.
Turning to `CC(=O)Nc1ccc(NC(=O)CCCNC(=O)c2ccc(Cl)cc2)cc1`, the “activity change, negative = growth inhibition” value was -1.54%.
Turning to `CCN(C(=O)Cc1c(C(=O)O)n(CC)c2ccccc12)c1ccccc1C`, the “activity change, negative = growth inhibition” value was 9.41%.
For `CC(NC(=O)COC(=O)CCC(=O)c1ccc(Cl)cc1)c1ccccc1` (stereo unspecified), the “activity change, negative = growth inhibition” value was -8.03%.
With `CC(=O)NC12CC3CC(C1)CC(C(=O)N1CCN(C(=O)c4ccco4)CC1)(C3)C2`, the “activity change, negative = growth inhibition” value was 2.65%.
Take `COc1ccc(NC(=O)CC2C(=O)OCC3CCCCN32)cc1Cl` (stereo unspecified): the “activity change, negative = growth inhibition” value was 3.07%.
On the same count and under the same terms, then `Cc1ccc(S(=O)(=O)n2nc(OC(=O)C(C)(C)C)cc2N)cc1`, with 5.36%; and `O=C(Oc1ccc(F)cc1)N1CCOCC1`, with -16.2%.
Take `CCc1nc2onc(C)c2c(=O)n1CC(=O)O`: the “activity change, negative = growth inhibition” value was 27.9%.
Consider `Cc1ccc2nc(COc3cccc(NC(=O)c4cccc(Cl)c4)c3)cc(=O)n2c1`, for which the “activity change, negative = growth inhibition” value was 5.1%.
Still for that read-out and setting: with `CCN(CC)CCn1c(/N=C/c2cc(Br)ccc2O)nc2ccccc21` the figure was -26.1%; with `O=C(CN1CCN(Cc2ccccc2)CC1)Nc1ccc(F)c(F)c1`, -6.89%.
Consider `Nc1nc2c(ncn2[C@@H]2O[C@H](CNCc3ccc(OCCCN4CCOCC4)cc3)[C@@H](O)[C@H]2O)c(=O)[nH]1`, for which the “activity change, negative = growth inhibition” value was 8.06%.
Regarding `CCN(C(=O)CSc1nnc(-c2ccc(OC(F)F)cc2)n1N)C1CCS(=O)(=O)C1` (stereo unspecified), the “activity change, negative = growth inhibition” value was -1.93%.
On to `C=CCNC(=O)COC(=O)c1ccccc1C(=O)N(C)C1CCCCC1`, for which the “activity change, negative = growth inhibition” value was -5.9%.
Take `Cc1cc2ccccn2c1C(=O)c1cccc(S(=O)(=O)N2CCOCC2)c1`: the Potency was 14.6 µM (active).
On to `C=CCn1c(=O)c(C(=O)Nc2ncccc2O)c(O)c2ccccc21`, for which the “activity change, negative = growth inhibition” value is 20.6%.
Turning to `Cc1ccccc1C#CC1=CC(=O)CC(C)(C)C1`, the Potency is 20.6 µM (active).
Turning to `Cc1oc2cc3oc(=O)ccc3cc2c1C`, the “activity change, negative = growth inhibition” value is -2.18%.
For `Cn1cnnc1SCC(=O)Nc1ccc(N2CCOCC2)cc1`, the “activity change, negative = growth inhibition” value is 7.87%.
As for `O=C(NC1(C(F)(F)F)NC(=O)N(C2CCCCC2)C1=O)c1ccco1` (stereo unspecified), the “activity change, negative = growth inhibition” value is 29.4%.
For `COC(=O)c1ccc(-c2c(-c3ccccc3)ncc3cc(OC)c(OC)cc23)cc1`, the Potency is 20.6 µM (active).
Take `Cc1nn(C)c(C)c1C(C)NC(=O)c1ccc(OC2CCN(Cc3ccccn3)CC2)cc1` (stereo unspecified): the “activity change, negative = growth inhibition” value is -16.9%.
Consider `CC(C)(C)OC(=O)N(Cc1ccco1)S(=O)(=O)c1ccccc1Br`, for which the “activity change, negative = growth inhibition” value is -14%.
Regarding `CN(Cc1ccccc1)c1ccc(/C=C/c2ccnc3ccccc23)cc1`, the Potency is 12.6 µM (active).
For `Cc1nc2cnc(Nc3ccccc3)nc2n(Cc2ccc(F)cc2)c1=O`, the “activity change, negative = growth inhibition” value is -13.7%.
Consider `O=C(c1cccc([N+](=O)[O-])c1)N1CCN(Cc2ccccc2)CC1`, for which the “activity change, negative = growth inhibition” value was 11.9%.
As to `CCN(CC(=O)Nc1cc(Cl)ccc1C)C(=O)Cn1c(=O)cnc2ccccc21`, the “activity change, negative = growth inhibition” value is 18.2%.

For the origin of these results see PubChem BioAssay AID686979 (National Center for Advancing Translational Sciences (NCATS), 2013).
